Experimental data as given in PubChem BioAssay.
Values joined by “and” are separate entries in the source; they are usually repeats but may differ in a detail not shown here. Equal values may be shown once. Active and inactive are the calls of the source.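 How the source made its calls, unless noted: active means inhibition at or above 50% relative to wild type and mutant plate controls; inactive means inhibition below 50%.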

Assays:
[1] = inhibitors of TNFa-induced NFkB p65 translocation, primary screen, imaging, HUVEC, MLSMR starter and 10KST1 sets (AID 438;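 active means inhibition above 20% together with a positive visual image hit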;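 further: compound added about 3h40 before a 20 min TNFalpha stimulation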;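 on inhibition: signal is the nuclear over cytoplasmic p65 intensity ratio per well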); conditions: HUVEC TNFa-induced p65 nuclear translocation; cell count: measured here: nuclei count (cytotoxicity indicator), at 2.08 µM; inhibition: at 2 µM, stronger effect = higher value, 0% TNFa-plus-vehicle, 100% no-TNFa wells
[2] = inhibitors of mutant huntingtin aggregation, primary screen, imaging, exon1htt(103Q)mCFP cells, high-content imaging (AID 483;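 active means visual image review flags a hit and inhibition of aggregation exceeds 20%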;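 further: compound exposure lasted 3 days before fixation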;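 on nuclei count: percent of the per-plate median nuclei count of sample wells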); conditions: exon1htt(103Q)mCFP cell line, aggregate imaging, at 2 µM; inhibition of aggregation: stronger effect = higher value; nuclei count: measured here: cell count, toxicity
[3] = inhibitors of E-selectin induction by TNFa, primary screen, imaging, HUVEC, immunofluorescence, MLSMR starter and 10KST1 sets (AID 487;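 active means visually confirmed hit in the image check and inhibition above 20%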;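 on inhibition: signal is fraction of cell area covered by stained E-selectin grains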;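 on nuclei count: 100% = median nuclei count of all wells on the same plate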); conditions: HUVEC TNFalpha-induced E-selectin immunofluorescence imaging, at 2 µM; inhibition: stronger effect = higher value; nuclei count: measured here: cell number, toxicity
[4] = DUSP6 inhibitors restoring Erk phosphorylation by chemical complementation, primary imaging in DUSP6-transfected HeLa (AID 609;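 active means compounds giving at least 50% inhibition in the cell-based MKP-3 phosphatase rescue imaging test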;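 on inhibition: phospho-Erk level distribution per well compared with pooled transfected vehicle control wells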); conditions: HeLa MKP-3 transfected, phospho-Erk imaging KS statistic, at 10 µM, cells stimulated with TPA for 15 min
[5] = target: Dual specificity protein phosphatase 6 (Homo sapiens) (UniProt Q16828); assay: as above; conditions: HeLa MKP-3 transfected, phospho-Erk imaging KS statistic; at 10 µM; stronger effect = higher value; cells stimulated with TPA for 15 min
[6] = target: Voltage-gated potassium channel subunit beta-2 (Rattus norvegicus) (UniProt P62483); assay: KvBeta enzyme negative modulators, primary screen, biochemical, NADPH fluorescence (AID 622;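 active means fluorescence slope higher than the sample average by over 3 SD, cut at about -0.22 in these data, passing the limit was not always enough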;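 further: slope of raw intensity against log time taken from 70 to 1610 s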); conditions: recombinant KvBeta, 4-cyanobenzaldehyde reduction, at 10 µM, stronger effect = higher value
[7] = target: Voltage-gated potassium channel subunit beta-2 (Rattus norvegicus) (UniProt P62483); assay: KvBeta positive modulators, primary screen, biochemical, NADPH fluorescence (AID 623;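 active means NADPH fluorescence slope more negative than the mean of all samples by about 3 SD, 99.7% confidence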;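 further: fluorescence intensity change per second fitted from 20 to 320 s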); conditions: Recombinant KvBeta, NADPH fluorescence decrease slope, 10 min; at 10 µM; stronger effect = lower value
[8] = target: Alpha-2C adrenergic receptor (Homo sapiens) (UniProt P18825); assay: modulators of alpha2C/GIRK thallium flux, primary screen, cell-based, HEK293 alpha2C/GIRK1/2 (AID 624;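 active means fluorescence slope after compound addition differing from the mean of all screened samples at 99.7% confidence, in either direction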;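 further: slope of fluorescence ratio to pre-addition baseline per second over 15 to 24 s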); conditions: thallium flux BTC fluorescence, at 10 µM, actives lie on both sides
[9] = inhibitors of larval lipid processing in zebrafish, primary screen, whole organism, PED6 fluorescence, gall bladder and intestine (AID 686;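 active means a full or partial loss of lipid-probe fluorescence in the fish gall bladder, intestine or both, judged by eye; inactive means no fluorescence loss, or compound toxic to the fish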;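 further: larvae 5 to 7 days old with five fish per well; signal comes from phospholipase A2 cleavage of quenched PED6 carried via bile; overnight exposure to compound and PED6 before scoring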); conditions: Zebrafish larvae PED6 lipid processing, fluorescence scoring; screened at 20 µM (by protocol)
[10] = inhibitors of Chlamydomonas gravitaxis, primary screen, whole organism, Chlamydomonas reinhardtii, WT vs cilia-less mutant, absorbance, 96-well (AID 463189); conditions: OD600 absorbance, 2 days, at 10 µM, stronger effect = higher value;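 further: 0% = wild type cc124 cells in DMSO and 100% = ciliumless bld1 mutant cells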
[11] = inhibitors of Sendai virus-induced IRF3 signaling, primary screen, TLR/RLR signaling modifier project, cell-based, Sendai virus stimulus, luciferase, 10K MLSCN set (AID 602276;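 active means inhibition at or above 50% at 10 µM; inactive means inhibition below 50%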;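 further: firefly luciferase from ISG56 promoter only with Renilla not read in this screen; 0% = Sendai virus plus DMSO and 100% = medium plus DMSO without virus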); conditions: HEK293 RL24 IRF3 luciferase reporter, at 10 µM, stronger effect = higher value
[12] = inhibitors of poly I:C-induced TLR3 signaling, primary screen, cell-based, poly I:C stimulus, luciferase, 10K MLSCN set (AID 602277;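 active means inhibition of the reporter signal at or above 50%; inactive means inhibition below 50%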); conditions: HEK293-TLR3 RL24 IRF3 luciferase reporter, at 10 µM, stronger effect = higher value
[13] = measured here: cell density z-score
[14] = measured here: nuclear c-Myc green intensity z-score
[15] = measured here: nuclear pErk red intensity z-score, stronger effect = higher value

Dual specificity protein phosphatase 6 (Homo sapiens), sequence (Q16828 whole entry, looked up): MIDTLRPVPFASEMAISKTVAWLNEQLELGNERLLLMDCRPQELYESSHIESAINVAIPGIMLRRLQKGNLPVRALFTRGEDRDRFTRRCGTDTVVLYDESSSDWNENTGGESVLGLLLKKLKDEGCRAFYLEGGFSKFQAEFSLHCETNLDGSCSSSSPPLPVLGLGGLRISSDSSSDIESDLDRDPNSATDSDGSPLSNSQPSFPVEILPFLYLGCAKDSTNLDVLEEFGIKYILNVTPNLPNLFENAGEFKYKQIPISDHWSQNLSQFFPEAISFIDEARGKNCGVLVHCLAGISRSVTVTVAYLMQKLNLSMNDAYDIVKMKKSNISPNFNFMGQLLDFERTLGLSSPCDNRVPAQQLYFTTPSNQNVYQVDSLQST
Voltage-gated potassium channel subunit beta-2 (Rattus norvegicus), sequence (P62483 whole entry, looked up): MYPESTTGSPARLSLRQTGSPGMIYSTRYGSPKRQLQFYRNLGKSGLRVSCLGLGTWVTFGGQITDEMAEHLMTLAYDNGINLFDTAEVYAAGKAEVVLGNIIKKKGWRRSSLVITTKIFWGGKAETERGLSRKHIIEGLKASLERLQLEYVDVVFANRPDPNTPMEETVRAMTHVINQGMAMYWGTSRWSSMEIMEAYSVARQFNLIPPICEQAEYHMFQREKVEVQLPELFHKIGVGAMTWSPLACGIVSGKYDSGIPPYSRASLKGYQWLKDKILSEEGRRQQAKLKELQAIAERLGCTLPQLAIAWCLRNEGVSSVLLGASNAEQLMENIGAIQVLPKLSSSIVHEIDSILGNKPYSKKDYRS
Alpha-2C adrenergic receptor (Homo sapiens), sequence (P18825 whole entry, looked up): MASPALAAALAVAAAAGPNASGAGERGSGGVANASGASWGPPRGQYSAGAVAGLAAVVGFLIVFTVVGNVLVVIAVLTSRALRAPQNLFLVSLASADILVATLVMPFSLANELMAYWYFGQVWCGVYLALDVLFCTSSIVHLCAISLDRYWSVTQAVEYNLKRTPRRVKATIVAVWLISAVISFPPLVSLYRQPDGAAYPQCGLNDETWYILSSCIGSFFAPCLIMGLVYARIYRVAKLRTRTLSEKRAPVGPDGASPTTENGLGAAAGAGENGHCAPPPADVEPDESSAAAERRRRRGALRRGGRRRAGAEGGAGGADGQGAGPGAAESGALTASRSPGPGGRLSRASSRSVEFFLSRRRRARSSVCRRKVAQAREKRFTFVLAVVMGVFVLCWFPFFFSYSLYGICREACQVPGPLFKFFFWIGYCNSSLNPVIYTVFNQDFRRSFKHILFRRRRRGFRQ

| Structure (SMILES) | cell count [1] | inhibition [1] | inhibition of aggregation [2] | nuclei count [2] | inhibition [3] | nuclei count [3] | z-score [4, 13] | z-score [4, 14] | z-score [4, 15] | inhibition [5] | fluorescence slope [6] | NADPH fluorescence slope [7] | slope [8] | outcome [9] | inhibition [10] | inhibition [11] | inhibition [12] |
| --- | --- | --- | --- | --- | --- | --- | --- | --- | --- | --- | --- | --- | --- | --- | --- | --- | --- |
| Brc1cccc(-c2cnc3n2CCCCC3)c1 | 517 | -12.1% (inactive) | 5.1% (inactive) | 76.5% | -58.1% (inactive) | 139% | 0.246 | -0.612 | 1.65 | -8.95% (inactive) | -0.446 (inactive) | -0.000303 (inactive) | 0.00481 (inactive) | inactive | 59.2% (active) | -2.77% (inactive) | -38% (inactive) |
| Cc1noc(COc2ccccc2OCC(O)CNC(C)(C)C)n1 (stereo not given) | 623 | -11.7% (inactive) | 16.2% (inactive) | 89.4% | -52.1% (inactive) | 128% | -0.283 | 1.24 | 2.27 | -16.8% (inactive) | -0.496 (inactive) | -2.4e-05 (inactive) | 0.0046 (inactive) | inactive | -3.71% (inactive) | 16.2% (inactive) | 99.7% (active) |
| Cc1nn(C)cc1C1C2=C(CC(C)(C)CC2=O)OC2=C1C(=O)CC(C)(C)C2 | 616 | -2.2% (inactive) | 2.2% (inactive) | 108% | -77.9% (inactive) | 140% | 0.812 | 0.307 | -0.678 | 2.46% (inactive) | -0.337 (inactive) | -6.9e-06 (inactive) | 0.00477 (inactive) | inactive | 1.65% (inactive) | 10.6% (inactive) | 18% (inactive) |
| CN1CC=C2C(C#N)=C(N)C(C#N)(C#N)[C@H](c3cccc(Cl)c3)C2C1 (stereo not given in full) | 642 | -6% (inactive) | -38.1% (inactive) | 98.3% | -18.6% (inactive) | 125% | 0.015 | 5.62 | 0.205 | 71% (inactive) | -0.368 (inactive) | -4.7e-05 (inactive) | 0.00551 (inactive) | inactive | 5.27% (inactive) | 13.6% (inactive) | 24.1% (inactive) |
| Cn1c([N+](=O)[O-])cnc1COC(N)=O | 663 | -2.1% (inactive) | 6.9% (inactive) | 97.8% | -73.8% (inactive) | 138% | 0.12 | 0.491 | 1.01 | 1.48% (inactive) | -0.492 (inactive) | -3.9e-05 (inactive) | 0.00486 (inactive) | inactive | 15.2% (inactive) | 16.7% (inactive) | 40.5% (inactive) |
| CN(C)c1ccc(O)c2c1CC1CC3[C@@H](N(C)C)C(=O)C(C(N)=O)=C(O)[C@]3(O)C(=O)C1=C2O (stereo not given in full) | 516 | -12.2% (inactive) | 71.3% (active) | 103% | -55.7% (inactive) | 131% | 0.362 | 0.874 | 0.268 | 1.48% (inactive) | -0.51 (inactive) | -5e-06 (inactive) | 0.00461 (inactive) | inactive | 82.6% (active) | 17.8% (inactive) | 26.1% (inactive) |
| CCNC(=O)N(C(=O)NCC)n1c(C)nnc1C | 615 | -11.1% (inactive) | 16.9% (inactive) | 96.4% | 28.7% (inactive) | 130% | -1.98 | 1.53 | -0.158 | 1.12% (inactive) | -0.413 (inactive) | -6e-05 (inactive) | 0.00476 (inactive) | inactive | 11% (inactive) | 9.47% (inactive) | 14% (inactive) |
| CCOC(=O)N1CCC(=C2c3ccc(Cl)cc3CCc3cccnc32)CC1 | 695 | -7.4% (inactive) | -15% (inactive) | 106% | -79.3% (inactive) | 132% | 1.11 | 0.137 | -0.637 | 27.1% (inactive) | -0.512 (inactive) | -3.2e-05 (inactive) | 0.00337 (inactive) | inactive; toxic | -6.14% (inactive) and -3.57% (inactive) | -15.2% (inactive) | -34% (inactive) |
| Cn1nnc2c(sc3nc(N4CCOCC4)c4c(c32)CCCC4)c1=O | 611 | -5.6% (inactive) | 21.6% (inactive) | 109% | -120% (inactive) | 114% | 3.22 | -0.738 | -2.88 | 28.6% (inactive) | -0.348 (inactive) | -2.4e-05 (inactive) | 0.00477 (inactive) | inactive | -8.88% (inactive) | -5.47% (inactive) | -2.11% (inactive) |
| CCC(C)n1ncn(-c2ccc(N3CCN(c4ccc(OCC5COC(Cn6cncn6)(c6ccc(Cl)cc6Cl)O5)cc4)CC3)cc2)c1=O (stereo not given) | 587 | 3.2% (inactive) | -63.7% (inactive) | 140% | -162% (inactive) | 121% | 0.653 | -0.579 | -0.684 | 1.38% (inactive) | -0.456 (inactive) | -5.2e-05 (inactive) | 0.00423 (inactive) | inactive | 5.29% (inactive) | 33.8% (inactive) | 4.61% (inactive) |
